# Test results from the antibiotic and cytotoxicity screens of Wong et al. (2023).
# The whole screen tested about 39,000 compounds, of which about 3,300 (8.5%) were called active. The full list was thinned out, with actives kept by preference.
# Test system: HepG2
# Assay: cytotoxicity call (relative viability < 0.9)
# Conditions: 10 µM
row,Structure (SMILES),cytotoxicity call
1,Cl.Cl.Fc1ccc(C(c2ccc(F)cc2)N2CCN(CC=Cc3ccccc3)CC2)cc1,inactive
2,Oc1ccc(Cl)c2c1CCC2,inactive
3,COc1ccc(NC(=O)N(C)C[C@@H]2Oc3ccc(NS(C)(=O)=O)cc3C(=O)N([C@H](C)CO)C[C@@H]2C)cc1,inactive
4,CC(=O)OCC(=O)O[C@@H]1[C@H]2[C@@H](OC(=O)c3ccccc3)[C@@H](C)C[C@]2(O)[C@H](OC(C)=O)[C@@]2(C)[C@H](OC(C)=O)[C@]1(OC(C)=O)C[C@H]1C(=O)C(C)(C)C[C@@H]12,inactive
5,C[C@H]1CN([C@@H](C)CO)C(=O)Cc2cc(NS(C)(=O)=O)ccc2O[C@@H]1CN(C)S(=O)(=O)c1ccccc1,inactive
6,C[C@@H]1CN([C@@H](C)CO)C(=O)c2cccc(NC(=O)c3ccc(-c4nccs4)cc3)c2O[C@H]1CN(C)C(=O)Nc1ccc2c(c1)OCO2,inactive
7,CSCC[C@H]1NC(=O)NC1=O,inactive
8,Cc1cc(C(=O)Nc2cccc3c2O[C@H](CN(C)S(=O)(=O)c2cccs2)[C@@H](C)CN([C@H](C)CO)C3=O)n(C)n1,inactive
9,CC(C)(C)S(=O)N1Cc2cc(C(=O)Nc3ccc(-c4ccccc4)cc3)nc(-c3cccc(-c4cccc(F)c4)c3)c2[C@@H]1CCO (stereo not given in full),active
10,C[C@H]1CCCCO[C@@H](CN(C)C(=O)Nc2cccc3ccccc23)[C@@H](C)CN([C@@H](C)CO)C(=O)c2cc(NS(=O)(=O)c3ccc(F)cc3)ccc2O1,inactive
11,C[C@H](CO)N1C[C@H](C)[C@@H](CN(C)Cc2ccccc2)Oc2ccc(NC(=O)CCCCCC(=O)Nc3ccccc3N)cc2C1=O,inactive
12,C[C@@H]1CN([C@@H](C)CO)C(=O)c2cccc(NS(=O)(=O)c3ccc(F)cc3)c2O[C@@H]1CN(C)C(=O)Nc1ccc(C(F)(F)F)cc1,active
13,C[C@@H]1CN([C@H](C)CO)C(=O)c2cc(NC(=O)Cn3cnnn3)ccc2O[C@@H]1CN(C)S(=O)(=O)c1cccs1,inactive
14,COc1ccc2c3c(n(c2c1)C)[C@H](CO)N(CC1CCCC1)C[C@]13CCN(CC1)C(=O)Nc1ccccc1,inactive
15,C[C@@H]1CCCCO[C@@H](CN(C)C(=O)Cc2ccccc2)[C@H](C)CN([C@@H](C)CO)C(=O)c2cc(NC(=O)Nc3ccc(C(F)(F)F)cc3)ccc2O1,inactive
16,CO[C@@H]1CN(C)C(=O)c2ccc(NS(=O)(=O)c3cn(C)cn3)cc2OC[C@@H](C)N(Cc2cccc(F)c2)C[C@@H]1C,inactive
17,C[C@@H]1CCCCO[C@H](CN(C)Cc2ccccc2)[C@@H](C)CN([C@H](C)CO)C(=O)c2cc(NC(=O)c3ccccc3)ccc2O1,inactive
18,C[C@@H]1CN([C@@H](C)CO)C(=O)Cc2cc(NC(=O)Nc3cccc4ccccc34)ccc2O[C@@H]1CN(C)Cc1ccccc1,active
19,C[C@@H]1CN([C@H](C)CO)C(=O)c2cccc(NC(=O)Nc3cccc4ccccc34)c2O[C@@H]1CN(C)C(=O)Nc1ccc(C(F)(F)F)cc1,active
20,Cc1ccccc1S(=O)(=O)N1C[C@@H](O)COC[C@@H]2O[C@@H](CC(=O)N3CCOCC3)CC[C@H]21,inactive
21,Cc1ccc(S(=O)(=O)N(C)C[C@H]2Oc3ccc(NS(=O)(=O)c4cn(C)cn4)cc3CC(=O)N([C@@H](C)CO)C[C@@H]2C)cc1,inactive
22,COCOC[C@H](C)N1C[C@@H](C)[C@H](CN(C)S(=O)(=O)c2ccc(F)cc2)OCCCC[C@H](C)Oc2ccc(NC(=O)Nc3ccccc3)cc2C1=O,inactive
23,C[C@@H]1CCCCO[C@@H](CN(C)Cc2ccc3c(c2)OCO3)[C@@H](C)CN([C@@H](C)CO)C(=O)c2cc(NC(=O)Nc3ccc(F)cc3)ccc2O1,inactive

row,Structure (SMILES),cytotoxicity call
1,C[C@@H]1CN([C@H](C)CO)C(=O)Cc2cc(NC(=O)Cc3ccccc3)ccc2O[C@@H]1CN(C)Cc1ccc(Cl)c(Cl)c1,active
2,Cc1cccc(OC[C@H](O)Cn2c(N3CCN(C)CC3)nc3c2c(=O)n(C)c(=O)n3C)c1,inactive
3,C[C@H]1CN([C@@H](C)CO)C(=O)c2cc(C3=CCCC3)cnc2O[C@H]1CN(C)C(=O)Nc1ccc(C(F)(F)F)cc1,active
4,COc1ccc2c3c([nH]c2c1)[C@@H](CO)N(C[C@]13CCN(CC1)CC1CCCC1)C(=O)Nc1cccc(c1)F,active
5,Cc1c(C)n2c3c(=O)[nH]c(=O)n(C)c3nc2n1C,inactive
6,Cc1ccc(-c2cc(C(F)(F)F)nn2-c2ccc(S(N)(=O)=O)cc2)cc1,active
7,C[C@@H]1CN([C@H](C)CO)C(=O)Cc2cc(NS(=O)(=O)c3cccs3)ccc2O[C@H]1CN(C)Cc1ccc(Cl)c(Cl)c1,inactive
8,CCC(=O)c1ccc(O)cc1,inactive
9,C[C@H](CO)N1C[C@H](C)[C@H](CN(C)CC2CC2)OCCCC[C@H](C)Oc2ccc(NC(=O)Nc3ccc(F)cc3)cc2C1=O,inactive
10,C[C@@H]1CN([C@H](C)CO)C(=O)c2cc(NC(=O)NC3CCCCC3)ccc2O[C@@H](C)CCCCO[C@@H]1CN(C)S(=O)(=O)c1ccc(F)cc1,inactive
11,CN(C)C(=O)[C@H]1[C@H](CO)[C@H]2Cn3c(ccc(C4=CCCC4)c3=O)[C@@H]1N2S(=O)(=O)c1cn(C)cn1,inactive
12,C[C@@H]1CCCCO[C@@H](CN(C)S(C)(=O)=O)[C@@H](C)CN([C@H](C)CO)C(=O)c2cc(NS(=O)(=O)c3ccc(F)cc3)ccc2O1,inactive
13,O=C(NCc1ccccc1)C1=C[C@H](c2ccc(Br)cc2)C[C@H](OCc2ccc(CO)cc2)O1,inactive
14,C[C@H]1CN([C@@H](C)CO)C(=O)c2cccc(NC(=O)Nc3ccc4c(c3)OCO4)c2O[C@@H]1CN(C)Cc1ccc(Oc2ccccc2)cc1,inactive
15,CCOC(=O)CC(=O)c1ccn(C)n1,inactive
16,COc1ccc(S(=O)(=O)Nc2cccc3c2O[C@H](CN(C)S(=O)(=O)c2ccc(C)cc2)[C@H](C)CN([C@@H](C)CO)C3=O)cc1,inactive
17,CC(=O)OC1(C(C)=O)CCC2C3CC(C)C4=CC(=O)CCC4(C)C3CCC21C (stereo not given),inactive
18,COC(=O)c1c2oc(c1C(=O)OC)C(=O)N[C@@H](Cc1ccccc1)Cn1cc(nn1)CNC(=O)[C@@H](Cc1ccccc1)NC(=O)N[C@@H](CO)CC2,inactive
19,CCCC#Cc1cnc2c(c1)C(=O)N([C@@H](C)CO)C[C@H](C)[C@H](CN(C)S(=O)(=O)c1cccc(OC)c1)O2,inactive
20,COc1ccc(CN(C)C[C@H]2OCCCC[C@H](C)Oc3ccc(NC(=O)Nc4ccc(C(F)(F)F)cc4)cc3C(=O)N([C@@H](C)CO)C[C@@H]2C)cc1,active
21,C[C@H]1CN([C@@H](C)CO)C(=O)Cc2cc(NS(=O)(=O)c3ccc(Cl)cc3)ccc2O[C@@H]1CN(C)Cc1ccc(-c2ccccc2)cc1,inactive
22,C[C@@H]1CN([C@@H](C)CO)C(=O)c2cc(NC(=O)c3ccncc3)ccc2O[C@@H]1CN(C)S(=O)(=O)c1ccc(F)cc1,inactive
